Assay results reported in ChEMBL document CHEMBL3988442, “University of Dundee, Small-Polar-MMV Screening Library” (2021).
For some assays here: Potency and affinity values are given separately.

Tests used:
Design in all cases: scale not given: direction of the effect not stated beside the values
[1] = biological target: Protein translocase subunit SecA (Escherichia coli (strain K12)) (UniProt P10408); assay: Assay to Identify E. coli SecA ATPase Inhibitors; assay type: functional; conditions: 30 µM
[2] = biological target: T1, Ubiquitin-activating enzyme e1, putative (Leishmania donovani (strain BPK282A1)) (UniProt E9BSI1); assay: Leishmania donovani Ubiquitin Activating Enzyme (LdE1); assay type: functional; conditions: 30 µM
T1 sequence (whole entry): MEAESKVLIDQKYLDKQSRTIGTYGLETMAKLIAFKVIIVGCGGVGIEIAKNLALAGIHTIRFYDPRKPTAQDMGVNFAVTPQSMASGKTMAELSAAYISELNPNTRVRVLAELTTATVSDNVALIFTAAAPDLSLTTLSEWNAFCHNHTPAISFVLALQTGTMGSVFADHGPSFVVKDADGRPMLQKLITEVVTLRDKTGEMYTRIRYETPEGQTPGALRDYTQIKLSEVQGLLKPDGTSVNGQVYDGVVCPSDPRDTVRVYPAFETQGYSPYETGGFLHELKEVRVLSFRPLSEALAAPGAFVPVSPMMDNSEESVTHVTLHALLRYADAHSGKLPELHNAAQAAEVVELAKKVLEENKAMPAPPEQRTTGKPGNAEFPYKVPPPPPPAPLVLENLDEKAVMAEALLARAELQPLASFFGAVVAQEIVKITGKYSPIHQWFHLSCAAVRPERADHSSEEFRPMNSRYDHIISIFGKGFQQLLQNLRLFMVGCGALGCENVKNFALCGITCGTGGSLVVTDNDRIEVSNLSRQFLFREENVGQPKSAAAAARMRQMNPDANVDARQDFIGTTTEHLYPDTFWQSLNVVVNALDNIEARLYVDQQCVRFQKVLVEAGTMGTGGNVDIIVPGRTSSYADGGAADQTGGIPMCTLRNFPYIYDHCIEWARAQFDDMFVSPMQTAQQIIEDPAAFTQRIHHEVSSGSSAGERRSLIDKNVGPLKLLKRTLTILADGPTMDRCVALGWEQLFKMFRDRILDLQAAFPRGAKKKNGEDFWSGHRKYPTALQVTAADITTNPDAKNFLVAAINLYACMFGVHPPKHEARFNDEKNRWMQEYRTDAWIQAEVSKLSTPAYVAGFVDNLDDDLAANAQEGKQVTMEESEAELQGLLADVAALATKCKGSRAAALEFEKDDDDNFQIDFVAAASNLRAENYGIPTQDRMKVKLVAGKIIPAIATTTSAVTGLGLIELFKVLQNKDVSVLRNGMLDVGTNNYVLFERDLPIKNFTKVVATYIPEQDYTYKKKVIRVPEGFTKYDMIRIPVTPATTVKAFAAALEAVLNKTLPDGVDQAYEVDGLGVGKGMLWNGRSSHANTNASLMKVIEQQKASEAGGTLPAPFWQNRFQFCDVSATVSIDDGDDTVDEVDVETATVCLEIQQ

[3] = biological target: AMP-activated protein kinase, AMPK (Homo sapiens) (UniProt P54646+O43741+P54619+Q9UGJ0+Q9Y478+Q13131+Q9UGI9); assay: AMP-dependent Kinase enzyme assay. An in vitro enzyme assay that detects ADP turnover that is directly proportional to AMPK activity. This uses naive AMPK that is activated during the assay with MK-8722; assay type: functional; conditions: 30 µM
[4] = biological target: Sialic acid-binding Ig-like lectin 9 (Homo sapiens) (UniProt Q9Y336); assay: Hs-Siglec9 ALPHAscreen SOP 20170721; conditions: 10 µM
Trypanosoma cruzi = assay: Trypanosoma cruzi phosphomannomutase and mannose-1-phosphate guanylyltransferase assay; assay type: functional; conditions: 10 µM
[5] = biological target: T2, Arginase-2, mitochondrial (Homo sapiens) (UniProt P78540); assay: in vitro enzyme assay to detect the production of urea directly proportional to the activity of Arginase II; assay type: functional; conditions: 33.3 µM; note: in the data most compounds retested in dose-response had high values
T2 sequence (whole entry): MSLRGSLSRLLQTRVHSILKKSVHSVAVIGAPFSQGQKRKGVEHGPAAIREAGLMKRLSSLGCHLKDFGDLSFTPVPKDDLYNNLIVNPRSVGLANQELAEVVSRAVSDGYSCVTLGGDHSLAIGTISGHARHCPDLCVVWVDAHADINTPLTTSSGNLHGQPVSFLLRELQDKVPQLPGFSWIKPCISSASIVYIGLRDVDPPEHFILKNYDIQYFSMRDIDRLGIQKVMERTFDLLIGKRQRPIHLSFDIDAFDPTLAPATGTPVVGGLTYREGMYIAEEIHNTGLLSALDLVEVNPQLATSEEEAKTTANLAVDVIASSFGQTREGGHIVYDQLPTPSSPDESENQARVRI

[6] = biological target: T3, Proteasome subunit beta (Trypanosoma cruzi) (UniProt O96673); assay: Trypanosoma cruzi proteasome chymotrypsin-like activity (TcProtChymo) assay.; note: in the data most compounds retested in dose-response had high values; assay type: functional; conditions: 9.37 µM
T3 sequence (whole entry): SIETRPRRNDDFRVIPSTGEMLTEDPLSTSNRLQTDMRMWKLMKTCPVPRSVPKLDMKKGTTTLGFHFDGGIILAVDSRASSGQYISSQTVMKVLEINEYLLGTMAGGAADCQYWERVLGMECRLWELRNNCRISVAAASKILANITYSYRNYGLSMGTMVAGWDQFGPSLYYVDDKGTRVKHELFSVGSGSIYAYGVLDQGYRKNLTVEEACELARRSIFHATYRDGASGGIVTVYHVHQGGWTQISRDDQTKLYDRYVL

Homo sapiens = species: Homo sapiens; assay: To identify inhibition of the IFN signalling (Jak-Stat) pathway via expression of an eGFP reporter gene under the control of an IFN-stimulated response element (ISRE) containing MxA promoter.; assay type: functional; conditions: 30 µM
[7] = biological target: T4, Tyrosyl-tRNA synthetase, putative (Trypanosoma cruzi (strain CL Brener)) (UniProt Q4DSP6); assay: Trypanosoma cruzi tyrosyl tRNA synthetase (TcYRS) _High Tyrosine SOP; assay type: functional; conditions: 30 µM; note: in the data most compounds retested in dose-response had high values
T4 sequence (whole entry): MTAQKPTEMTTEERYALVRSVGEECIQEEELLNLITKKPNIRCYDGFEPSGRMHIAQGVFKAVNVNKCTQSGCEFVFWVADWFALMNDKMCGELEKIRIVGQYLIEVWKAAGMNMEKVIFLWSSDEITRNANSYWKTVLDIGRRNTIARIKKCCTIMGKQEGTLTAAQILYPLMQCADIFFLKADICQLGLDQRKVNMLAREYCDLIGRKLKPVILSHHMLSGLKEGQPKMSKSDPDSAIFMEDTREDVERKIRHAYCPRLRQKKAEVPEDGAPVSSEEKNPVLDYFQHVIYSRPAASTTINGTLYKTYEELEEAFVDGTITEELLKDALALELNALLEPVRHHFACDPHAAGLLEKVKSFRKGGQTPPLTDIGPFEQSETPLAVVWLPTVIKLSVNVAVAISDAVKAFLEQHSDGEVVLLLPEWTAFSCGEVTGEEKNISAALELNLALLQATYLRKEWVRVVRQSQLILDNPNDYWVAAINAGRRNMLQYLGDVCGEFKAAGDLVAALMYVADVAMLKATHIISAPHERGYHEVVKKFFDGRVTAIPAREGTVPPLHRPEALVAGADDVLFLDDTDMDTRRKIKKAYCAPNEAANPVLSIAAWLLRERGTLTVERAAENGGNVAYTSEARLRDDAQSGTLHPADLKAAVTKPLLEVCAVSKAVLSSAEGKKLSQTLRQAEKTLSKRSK

[8] = biological target: T4, Tyrosyl-tRNA synthetase, putative (Trypanosoma cruzi (strain CL Brener)); assay: Trypanosoma cruzi tyrosyl tRNA synthetase (TcYRS) SOP; assay type: functional; conditions: 30 µM
[9] = biological target: Chromo domain-containing protein 1 (Saccharomyces cerevisiae (strain ATCC 204508 / S288c) (Baker's yeast)) (UniProt P32657); assay: ScCHD-1 Enzyme Inhibition Assay; assay type: functional; conditions: 30 µM; note: in the data most compounds retested in dose-response had high values
Chain of Chromo domain-containing protein 1 (Saccharomyces cerevisiae (strain ATCC 204508 / S288c) (Baker's yeast)) (P32657 whole entry, the tested form may be a part): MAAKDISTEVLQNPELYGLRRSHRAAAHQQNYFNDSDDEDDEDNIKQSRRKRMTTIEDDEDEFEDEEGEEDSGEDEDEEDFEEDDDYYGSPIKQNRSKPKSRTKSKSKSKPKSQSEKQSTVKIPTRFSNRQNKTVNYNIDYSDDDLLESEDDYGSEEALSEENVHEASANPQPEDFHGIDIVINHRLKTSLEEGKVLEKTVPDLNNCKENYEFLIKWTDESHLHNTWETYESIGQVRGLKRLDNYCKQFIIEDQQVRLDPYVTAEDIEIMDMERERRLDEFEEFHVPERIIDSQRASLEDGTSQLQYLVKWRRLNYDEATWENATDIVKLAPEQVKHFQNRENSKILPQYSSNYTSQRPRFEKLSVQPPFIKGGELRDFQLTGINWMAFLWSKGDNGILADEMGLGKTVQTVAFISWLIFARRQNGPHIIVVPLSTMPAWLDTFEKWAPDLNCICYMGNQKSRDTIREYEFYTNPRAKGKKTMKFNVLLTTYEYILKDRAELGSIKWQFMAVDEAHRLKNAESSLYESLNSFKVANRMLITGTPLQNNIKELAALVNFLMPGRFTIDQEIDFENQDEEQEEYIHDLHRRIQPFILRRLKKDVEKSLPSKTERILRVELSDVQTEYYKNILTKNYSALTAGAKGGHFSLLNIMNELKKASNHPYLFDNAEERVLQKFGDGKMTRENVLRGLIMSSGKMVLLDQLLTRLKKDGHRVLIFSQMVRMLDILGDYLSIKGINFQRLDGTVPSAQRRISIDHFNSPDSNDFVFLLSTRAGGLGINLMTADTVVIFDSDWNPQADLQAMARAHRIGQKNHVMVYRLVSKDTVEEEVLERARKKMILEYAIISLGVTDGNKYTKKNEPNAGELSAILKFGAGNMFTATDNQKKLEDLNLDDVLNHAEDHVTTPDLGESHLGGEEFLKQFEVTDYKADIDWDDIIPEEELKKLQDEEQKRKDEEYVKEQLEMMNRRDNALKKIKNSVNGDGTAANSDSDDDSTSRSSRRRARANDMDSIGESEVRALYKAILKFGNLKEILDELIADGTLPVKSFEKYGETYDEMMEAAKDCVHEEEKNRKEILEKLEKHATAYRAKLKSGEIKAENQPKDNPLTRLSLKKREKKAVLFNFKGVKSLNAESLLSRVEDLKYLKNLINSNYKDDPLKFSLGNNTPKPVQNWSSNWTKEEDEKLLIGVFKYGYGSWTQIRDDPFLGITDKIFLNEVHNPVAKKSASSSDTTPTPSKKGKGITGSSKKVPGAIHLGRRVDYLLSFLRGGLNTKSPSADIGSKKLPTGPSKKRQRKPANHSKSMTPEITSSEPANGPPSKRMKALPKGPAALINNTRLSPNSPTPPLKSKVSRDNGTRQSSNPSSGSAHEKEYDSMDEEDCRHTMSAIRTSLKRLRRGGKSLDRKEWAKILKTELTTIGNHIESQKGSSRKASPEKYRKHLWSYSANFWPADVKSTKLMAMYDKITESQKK

Chain of Protein translocase subunit SecA (Escherichia coli (strain K12)) (P10408 whole entry): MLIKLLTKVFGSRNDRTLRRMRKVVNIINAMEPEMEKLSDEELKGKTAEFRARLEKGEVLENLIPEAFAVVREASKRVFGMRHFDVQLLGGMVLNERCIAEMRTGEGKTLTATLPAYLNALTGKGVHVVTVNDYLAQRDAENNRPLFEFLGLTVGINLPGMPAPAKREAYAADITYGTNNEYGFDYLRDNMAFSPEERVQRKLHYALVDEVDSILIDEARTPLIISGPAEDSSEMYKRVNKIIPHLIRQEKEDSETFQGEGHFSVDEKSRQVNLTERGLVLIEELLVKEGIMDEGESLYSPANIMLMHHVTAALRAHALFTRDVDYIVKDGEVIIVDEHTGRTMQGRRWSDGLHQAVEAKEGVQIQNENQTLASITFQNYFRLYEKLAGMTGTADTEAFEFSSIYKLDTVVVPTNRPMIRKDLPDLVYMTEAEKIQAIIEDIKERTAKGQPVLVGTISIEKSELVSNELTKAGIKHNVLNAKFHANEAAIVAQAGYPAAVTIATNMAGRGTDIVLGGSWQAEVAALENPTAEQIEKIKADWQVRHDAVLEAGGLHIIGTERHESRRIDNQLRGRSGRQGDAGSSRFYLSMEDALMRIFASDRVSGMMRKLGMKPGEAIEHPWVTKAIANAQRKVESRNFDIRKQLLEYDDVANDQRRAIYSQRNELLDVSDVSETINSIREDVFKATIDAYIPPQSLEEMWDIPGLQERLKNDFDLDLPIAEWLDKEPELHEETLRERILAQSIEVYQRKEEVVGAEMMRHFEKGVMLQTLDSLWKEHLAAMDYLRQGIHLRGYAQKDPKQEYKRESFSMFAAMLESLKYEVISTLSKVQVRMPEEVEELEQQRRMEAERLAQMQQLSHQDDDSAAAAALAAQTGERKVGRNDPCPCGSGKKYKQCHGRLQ
Chain of Sialic acid-binding Ig-like lectin 9 (Homo sapiens) (Q9Y336 whole entry): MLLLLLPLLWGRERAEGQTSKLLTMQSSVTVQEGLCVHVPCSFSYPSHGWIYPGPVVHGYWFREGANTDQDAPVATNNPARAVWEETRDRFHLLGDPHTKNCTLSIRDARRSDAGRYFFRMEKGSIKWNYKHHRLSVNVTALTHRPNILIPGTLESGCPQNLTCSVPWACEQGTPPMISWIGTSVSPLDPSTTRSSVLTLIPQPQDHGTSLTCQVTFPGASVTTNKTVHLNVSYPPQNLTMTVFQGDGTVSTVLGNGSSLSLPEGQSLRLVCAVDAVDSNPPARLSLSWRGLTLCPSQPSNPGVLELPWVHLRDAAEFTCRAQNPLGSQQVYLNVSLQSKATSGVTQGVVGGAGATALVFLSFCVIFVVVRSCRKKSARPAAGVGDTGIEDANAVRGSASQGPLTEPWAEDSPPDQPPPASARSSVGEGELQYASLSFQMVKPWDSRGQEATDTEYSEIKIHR

SMILES | Percent Effect [1] [%] | Percent Effect [2] [%] | Percent Effect [3] [%] | Percent Effect [4] [%] | Percent Effect (Trypanosoma cruzi) [%] | Percent Effect [5] [%] | Percent Effect [6] [%] | Percent Effect (Homo sapiens) [%] | Percent Effect [7] [%] | Percent Effect [8] [%] | Percent Effect [9] [%]
Cc1nc(C)n(CC2CCCN2CC(=O)Nc2ccnn2C(C)C)n1 (configuration not stated) | 3.15 | 18.4 | 16 | -8.63 | -8.31 | 2.16 | 14 | 1.93 | 5.42 | 16.1 | -6.21
Cc1nc(CN2CCC3(CCN(c4ncc(F)cn4)C3)C2=O)cs1 (configuration not stated) | 1.42 | 15.6 | 4.16 | -14.7 | -3.25 | 9.68 | 21.4 | 6.2 | 6.35 | 11.5 | -9.48
COCCN1C(=O)CO[C@H]2CN(Cc3c[nH]nc3-c3ccccc3)C[C@@H]21 | -5.09 | 12.2 | 8.07 | 9.93 | 2.77 | -5.8 | 2.34 | 19.6 | 2.15 | 6.49 | -22.8
Cn1cccc1C(=O)N1CCN(Cc2ccncc2)c2ncccc2C1 | 1.82 | 13.3 | 9.01 | 8.59 | -4.83 | -57.2 | 12.1 | 13.8 | 8.33 | 10 | -5.07
Cc1ccc(-c2cc(CNC(=O)N3CCOC(C)C3)on2)cc1 (configuration not stated) | 0.724 | 8.11 | 7.2 | -10.1 | -4.92 | 3.88 | 7.54 | 20.6 | 6.93 | 13.4 | -5.48
Cc1cnn(C2CN(CC(=O)NCCc3ccccc3)C2)c1 | -3.73 | -10.5 | 3.48 | 3.23 | 1.21 | -2.16 | -0.254 | 8.21 | 5.42 | 13.6 | 4.88
COc1ccc(CN2CCCCC2CNC(=O)OC(C)(C)C)cc1F (configuration not stated) | -3.55 | 0 | -2.98 | 21.3 | -1.86 | -1.74 | 0.0858 | -23.7 | -2.15 | 1.24 | -2.09
Cc1cnc(CN2CCCC(c3cc(C(N)=O)[nH]n3)C2)o1 (configuration not stated) | 1.3 | 24.3 | -15.7 | -4.2 | 0.472 | -16.8 | 17.1 | -3.25 | 5.42 | 18.5 | -9.23
Cc1cc(CN2CCN(C(=O)NC(C)Cn3ccnc3)CC2)no1 (configuration not stated) | -1.68 | 5.26 | 3.31 | 7.81 | 3.38 | 1.53 | -4.18 | 9.94 | 3.43 | 7.32 | -4.96
CC(COc1ccccc1)NCc1nc(-c2cccnc2)no1 (configuration not stated) | -2.6 | 6.94 | -4.69 | 0.164 | 1.85 | 3.09 | 6.14 | 5.92 | 3.16 | 10.3 | -2.08
Cc1noc2ncc(C(=O)N(CC3CCOC3)C3CC3)cc12 (configuration not stated) | -0.0275 | 7.89 | -3.99 | 3.92 | -9.59 | 3.45 | 7.69 | 24.4 | 0.49 | 4.88 | -5.66
Cc1nnc2n1CCN(CCC(=O)Nc1sccc1C#N)C2 | -2.38 | 13.2 | -4.92 | 7.34 | 0.84 | -0.719 | 10.4 | 9.54 | 6.4 | 18.5 | -2.88
Cc1csc(CCCNC(=O)[C@H]2CNC[C@@H](C(=O)N3CCCC3)C2)n1 | -4.06 | 8.22 | 0.0773 | 8.38 | -1.39 | 0.399 | 15.8 | -8.49 | 10.4 | 11.1 | -1.73
COc1ccccc1OCC(=O)NS(=O)(=O)c1ccccc1F | -3.52 | 13.5 | -3.34 | 25.9 | 4.44 | -0.952 | 11.9 | 6.7 | 2.65 | 9.76 | -10.8
CC(C#N)CSc1ccccc1NCC(=O)Nc1ccc(F)cc1 (configuration not stated) | -7.84 | -5.48 | 17.1 | -9.84 | -3.33 | 1.82 | 6.39 | 3.15 | -8.6 | -10 | -0.597
CCCc1nc(C)cc(N2CCC3(CCC(=O)N(CC4CC4)C3)CC2)n1 | -2.3 | 8.11 | -0.987 | 3.81 | -3.03 | 3.23 | 8.67 | 1.04 | -5.38 | 13.6 | -4
CCc1ncc(C(=O)N2CCCCC2Cn2cccn2)s1 (configuration not stated) | -0.823 | 0 | 2.6 | -4.33 | -3.44 | 1.66 | -4.13 | 7.71 | 2.97 | -23.2 | 10.1
Cc1cc(F)ccc1S(=O)(=O)NCc1cccc(C(=O)N2CCCC2)c1 | -5.18 | 15.6 | 2.25 | 0.935 | 2.64 | -12 | 2.34 | 26.5 | 6.67 | 9.41 | -12.9
CN(C)CCN(Cc1cccc(C(F)(F)F)c1)C(=O)c1cc[nH]n1 | 1.05 | -4.17 | -0.743 | -0.91 | -4.57 | 2.65 | 5.61 | 6.86 | -3.16 | -10.3 | -3.17
O=C(c1ccnnc1)N1C[C@@H]2CC[C@H](Oc3cccc(F)c3)[C@@H]2C1 | -4.43 | -1.35 | 15.2 | -2.19 | -6.13 | 1.16 | 2.34 | -7.87 | 1.07 | -3.9 | -7.63
Cn1nccc1C(=O)N1CCOC(Cc2cccc(C(F)(F)F)c2)C1 (configuration not stated) | -6 | 0 | 0.696 | -3.79 | -3.99 | -0.521 | 4.18 | 12.7 | 3.83 | 3.7 | 2.23
CC(NC(=O)NCCCN(C)C)c1ccc2c(c1)CCC(=O)N2 (configuration not stated) | -3.72 | 13 | 0.292 | -0.949 | 10.1 | -6.05 | 15 | -16.2 | 8.74 | 21.9 | -6.2
